Test results reported in PubChem BioAssay (NCI).
About 83,000 compounds went through this panel and 20% of them were active in at least one assay; those are over-represented in the sample as a whole.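 Values shown are percent growth following 48 h exposure of cells in 96-well plates to a single concentration of compound; below 10 was considered active.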 Unmarked numbers belong to inactive results. Activity calls are given as the source filed them.

What follows are compounds tested on MDA-MB-468 breast (assay: NCI-60 one-dose screen, 48 h (100 = growth as untreated, 0 = no growth, -100 = all killed)). Conditions: 10 µM unless noted.
`C/C(=C\CCc1ccoc1)CC/C=C(\C)CCCN1CCSCC1` showed a growth of 22.6%.
Work on `O=C(N/N=C/c1ccc(Cl)cc1)c1ccc(C(F)(F)F)nc1Nc1cccc(C(F)(F)F)c1` yielded a growth of 16.7%.
`Cc1nc2ccccc2c(/C=C/c2ccc(Cl)cc2)c1C(=O)/C=C/c1ccc(Cl)cc1` was tested, and the growth was -50.9% (active).
With `CCOC(=O)c1sc(-c2ccc(OS(=O)(=O)c3cccs3)c(C=O)c2)nc1C` the growth was -15.4% (active).
`CC1NC(C)c2ccc3ccccc3c2O1` (stereo not given) was tested, and the growth was 109%.
`NS(=O)(=O)c1ccc(-n2ncc(NC(=O)Nc3ccc(S(=O)(=O)Nc4nccs4)cc3)c2-c2ccccc2)cc1` showed a growth of 102%.
Compound `COc1ccc(/C=N\NC(=O)c2ccc3nc(-c4ccc(Cl)cc4)[nH]c3c2)cc1` has a growth of 24.2%.
For `CC[N+](CC)=c1sc2c(s1)C(c1ccc(Cl)cc1)Oc1ccc(Cl)cc1-2` (stereo not given), the growth was -4.17% (active).
With `Cc1cc2c(C(=O)NCC#N)cccc2n1-c1nc2c(c(NCc3ccccc3)n1)CCCC2` the growth was -52.5% (active).
Compound `CCc1ccc(C2=NN(c3ccc(S(C)(=O)=O)cc3)C(=O)CC2)cc1` has a growth of 50.7%.
Compound `Cc1cc(N2CCN(CC(=O)Nc3ccc4c(ccn4Cc4ccccc4)c3)CC2)nc(N2CCCCCC2)n1` has a growth of 13.1%.
With `N#CC1=C(c2ccc(Br)cc2)NC(SCC(=O)c2ccc(Br)cc2)NC1=O` (stereo not given) the growth was 113%.
Work on `O=S(=O)(N=C1C(Cl)=C(Cl)C(=NS(=O)(=O)c2ccccc2)C(Cl)=C1Cl)c1ccccc1` yielded a growth of 70.3%.
`C=CCNc1nc(O)c(/C=C2\C=Nc3ncccc32)s1` was tested, and the growth was 1.02% (active).
With `CN1CCN(Cc2ccc(NC(=O)c3[nH]ncc3Nc3ncnc4sc5c(c34)CCCC5)cc2)CC1` the growth was -58.7% (active).
For `COC(=O)C1Cc2ccccc2CN1C(=O)c1ccc2c(c1)Cc1ccccc1-2` (stereo not given), the growth was 14.5% [50 µM].
In the case of `CCCC/C(=N\N=C(N)N)c1ccc(F)cc1`, the growth is reported as -12.3% (active).
`S=c1nc(CS)[nH]c2ccccc12` showed a growth of 103%.
`O=C(Nc1ccc(Cl)c(C(F)(F)F)c1)Nc1ccc(-c2cccnc2)cc1N1CCC(CO)CC1` was tested, and the growth was 12.6%.
In the case of `O=C1c2cc3c(cc2-c2c1c1cc(Cl)c(Cl)cc1c(=O)n2CCCn1ccnc1)OCO3`, the growth is reported as -38.5% (active).
Work on `CCN(CC)c1ccc2c(cc1=O)[C@@H](NC(C)=O)CCc1cc(OC)c(OC)c(OC)c1-2` yielded a growth of 36.9%.
For `S=c1[nH]ccn1-c1ccccc1Cl`, the growth was 103%.
With `Nc1ccc(N=Nc2ccc(O)cc2)c(N)n1` the growth was 83.4%.
With `O=C(CN1CCOCC1)Nc1ccc(Cn2nnc3c2C(=O)c2nnn(Cc4ccc(NC(=O)CN5CCOCC5)cc4)c2C3=O)cc1` the growth was -61.7% (active).
`CCCCn1c(-c2ccc(C(=O)O/N=C(\N)c3ccc4c(c3)OCO4)cc2)nc(-c2ccccc2)c1-c1ccccc1` was tested, and the growth was 73.8%.
For `CC1=CC(=O)C(C(C)C)=CC1=Nc1cc(Br)c(O)c(Br)c1`, the growth was 44.7%.
In the case of `C=C(C)[C@@H]1CC[C@]2(C(=O)O)CC[C@]3(C)[C@H](CC[C@@H]4[C@@]5(C)C[C@@H](CC#Cc6ccccc6C)C(=O)C(C)(C)[C@@H]5CC[C@]43C)[C@@H]12`, the growth is reported as 17.2%.
For `C#CCOC(=O)C(N)CS` (stereo not given), the growth was 97.3%.
For `COc1cc2c(c(OC)c1OC)-c1ccc(OC)c(=O)cc1[C@@H](NC(=O)CCl)CC2`, the growth was -5.69% (active).
`CC[C@H](Nc1nc(C)nc(N)c1C#N)c1nc2cccc(NCc3ccc(C(=O)NO)cc3)c2c(=O)n1-c1ccccc1` was tested, and the growth was -37.1% (active).
With `COc1ccc(-c2cnc(N)nc2-c2ccc(OC)cc2O)cc1` the growth was 92.5%.
`CN1C=CN(Cc2ccc(-c3ccccn3)nc2)[CH-]1.CN1C=CN(Cc2ccc(-c3ccccn3)nc2)[CH-]1.[Au+3]` was tested, and the growth was -19.2% (active).
With `O=c1oc2cc(OS(=O)(=O)C3CC3)ccc2c2c1CCCCCC2` the growth was 39%.
Work on `CCCCCCCCC(C)OC(=O)c1nn(C(C)=O)c2ccccc12` (stereo not given) yielded a growth of 96.8%.
`COc1ccccc1N1CCN(C(=S)Nc2ccccc2)CC1` gave a growth of 97%.
In the case of `O=C(NNc1nc2cc(F)ccc2n2c(CN3CC4CNCC4C3)ccc12)c1cnccn1` (stereo not given), the growth is reported as 3.88% (active).
For `Cc1c2cnccc2c(C)c2c1c1cc(C3OCCCO3)ccc1n2C`, the growth was -34% (active).
`CCN(CC)CCCOCCCNc1cc(OC)cc2cccnc12` was tested, and the growth was -6.79% (active).
`COc1ccc(C2CC(n3ccnc3)c3cc(OC)c(OC)c(OC)c32)cc1O` (stereo not given) gave a growth of 78.6%.
With `COc1cc(-c2nc3sccn3c2-c2ccnc(NCCCNS(=O)(=O)c3ccc(F)cc3)n2)ccc1F` the growth was 61.3%.
